Rows were chosen to be rich in hits. Some 4.3% of all compounds tested hit in one or more screens of this group.
FGF22 binding: binders of recombinant human FGF22 by thermal shift. activity (Tm shift, normalised), % at 9.99 µM. SYPRO orange fluorescence; percent of sucrose octasulfate shift, DMSO zero. hit rate 1.5% among 340,000. Q9HCT0. AID 651658;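 active = mean Tm shift, scaled 0 neutral to 100 positive control, at about 1.3% or above, every replicate too, limit read from the data; inconclusive = no clear call, values can overlap the other calls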
Target sequence (Q9HCT0 whole entry, looked up): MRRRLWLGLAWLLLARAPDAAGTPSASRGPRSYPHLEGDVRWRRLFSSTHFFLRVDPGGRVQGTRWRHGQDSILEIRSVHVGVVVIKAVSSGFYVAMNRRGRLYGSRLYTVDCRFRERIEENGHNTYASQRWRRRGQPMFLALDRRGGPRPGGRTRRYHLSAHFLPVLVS
esBAF inh: inhibitors of esBAF chromatin remodeling in mouse ES cells; reporter increase, % at 12.5 µM; hit rate 2% among 350,000; Bmi1-luciferase knock-in reporter, 24 h; 100% = twice the neutral-well signal; in the data active = activation above about 40%; inconclusive = no clear call, values can overlap the other calls;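 note: 0% = median of the plate's neutral control wells and 100% = double that signal; a rise in the Bmi1 reporter signal indicates esBAF inhibition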
MLL AF4-AF9 inh: MLL-AF4/AF9 protein interaction inhibition | inhibition, % at 10 µM | AlphaScreen, biotin-AF4 peptide binding to FLAG-AF9 | hit rate 0.47% among 350,000;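 active = every replicate reaching a set inhibition limit, whatever the replicate mean, cut at about 25% in these data; inconclusive = mean inhibition reaches that limit but some replicates miss it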;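 note: 0% = plate neutral control median and 100% = total signal loss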
Target sequence (P42568 whole entry, looked up): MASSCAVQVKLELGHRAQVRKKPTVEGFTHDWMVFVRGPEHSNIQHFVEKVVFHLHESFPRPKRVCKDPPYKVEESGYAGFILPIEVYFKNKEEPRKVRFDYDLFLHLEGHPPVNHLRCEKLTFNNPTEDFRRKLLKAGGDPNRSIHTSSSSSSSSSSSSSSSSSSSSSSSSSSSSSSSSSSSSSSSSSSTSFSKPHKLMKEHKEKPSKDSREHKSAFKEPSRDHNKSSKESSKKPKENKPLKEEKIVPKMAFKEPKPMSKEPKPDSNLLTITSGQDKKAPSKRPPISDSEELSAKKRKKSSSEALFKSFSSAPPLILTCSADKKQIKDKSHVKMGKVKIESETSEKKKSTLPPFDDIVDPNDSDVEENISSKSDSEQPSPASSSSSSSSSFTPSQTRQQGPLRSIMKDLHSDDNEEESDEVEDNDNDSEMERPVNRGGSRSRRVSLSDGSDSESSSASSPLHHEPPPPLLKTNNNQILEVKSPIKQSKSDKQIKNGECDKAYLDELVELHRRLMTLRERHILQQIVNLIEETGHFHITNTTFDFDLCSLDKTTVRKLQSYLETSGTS
MITF TRPM1 HTS: MITF TRPM1 promoter activation in melanoma cells | hit rate 0.75% among 300,000 | activation, % at 12.5 µM | SK-MEL-5 TRPM1-promoter luciferase, 24 h; % of positive control, neutral wells = 0;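 active = mean activation of at least 80% with every replicate also reaching 80%; inconclusive = mean reaches 80% but some replicate falls short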;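 note: 0% = neutral control wells and 100% = parthenolide positive control wells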
SMARCA2 act: activators of SMARCA2 function | MG213 cells, MMTV-luciferase reporter, dexamethasone, overnight | activation, % at 9.1 µM | hit rate 1% among 370,000 | AID 652017; in the data active = activation above about 7.8%;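 note: 0% = vehicle wells and 100% = reference activator wells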
Wnt act: activators of Wnt/beta-catenin signaling | Wnt/beta-catenin reporter cell assay, activator, plate reader | activation, % at 9.35 µM | hit rate 1.2% among 300,000 | AID 743398; in the data active = activation above about 30%, passing the limit was not always enough; inconclusive = no clear call, values can overlap the other calls;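 note: 0% = neutral control wells and 100% = positive control wells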
SMARCA2 act conf: confirmation of SMARCA2 (BRM) function activators; shares compounds with SMARCA2 act; MG213 cells, MMTV-luciferase with dexamethasone, luminescence, overnight; MG213 cells expressing E1A, Rb sequestered; DMSO wells 0%, reference activator 100%; activation, % at 9.1 µM; hit rate 30% among 3,500;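 active = activation above its plate's cutoff, the mean activation of tested wells plus 3 SD, cut at about 7.9% in these data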
GAL4-VP16 Luc: counter-screen for SMARCA2 activators: GAL4-VP16 luciferase reporter activation; shares compounds with SMARCA2 act; HEK293 GAL4-VP16 pG5luc reporter, luciferase luminescence; scaled: DMSO wells 0%, SAHA wells 100%; activation, % at 9.1 µM; hit rate 41% among 3,500;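 active = activation above the solvent-only control well mean plus 3 SD, averaged across control plates, cut at about 5.2% in these data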
An asterisk follows results filed as active; ? = inconclusive; . = no result given; ! = a repeat was not active.

SMILES	FGF22 binding	esBAF inh	MLL AF4-AF9 inh	MITF TRPM1 HTS	SMARCA2 act	Wnt act	SMARCA2 act conf	GAL4-VP16 Luc
Fc1ccc(/C=C\c2nccc3c2[nH]c2ccccc23)cc1	0.2	12.2	-2.9	0.1	15.6*	2.9	4.3	3.0
CCN(CC)S(=O)(=O)c1ccc(NC(=O)CCC2CCCCC2)cc1	.	-23.1	.	3.3	9.4*	-5.5	4.9	0.7
O=C(NCCCc1ccccc1)c1ccc(Br)o1	.	24.8	.	.	9.7*	17.1	0.6	0.2
CCN=c1sc(C(=O)OC)cc(=O)n1CC	.	-10.6	.	.	10.6*	.	8.6*	1.1
COc1ccc(C(=O)CSc2nnc(-c3ccc(C(C)(C)C)cc3)n2C)cc1	.	.	.	.	-5.6	.	.	.
CC(=O)c1ccc(NC(=O)CSc2nccn2C)cc1	0.5	.	-22.2	.	-1.7	11.5	.	.
COc1ccc(CN(C)C[C@H]2OCCCC[C@H](C)Oc3ccc(NC(=O)Nc4cccc5ccccc45)cc3C(=O)N([C@@H](C)CO)C[C@@H]2C)cc1	0.1	-3.0	5.4	.	.	.	.	.
COc1ccc2cc(CCNC(=O)CC(C)(C)C)c(=O)[nH]c2c1	.	14.0	.	17.8	-0.4	.	.	.
C[C@H](CO)N1C[C@H](C)[C@H](CN(C)S(C)(=O)=O)Oc2cc(-c3ccccc3F)ccc2S1(=O)=O	-0.2	-3.0	-1.3	.	.	.	.	.
CO[C@@H]1CC[C@@H]2CCN(C)C(=O)[C@H](C)N(C)C(=O)c3cccc(C#N)c3OC[C@H]1O2	0.0	5.3	20.7	.	.	.	.	.
Cc1cnc(NC(=O)Nc2ccc(Cl)cc2)s1	0.7	.	-10.9	?	12.3*	-24.0	8.3*	11.4*
CC1CCN(c2nc3ccc(C(=O)NCCCN4CCCCC4)cc3s2)CC1	0.1	61.7*	0.9	-52.7	12.3*	4.6	4.1	17.3*
Cc1ccc(NC(=O)c2ccc([N+](=O)[O-])o2)cc1S(=O)(=O)N1CCOCC1	42.6	.	3.0	-83.1	17.0*	.	14.4*	1.8
N=c1oc2cc(O)ccc2cc1C(=O)Nc1ccc(F)cc1	0.0	16.4	-0.7	34.8	10.6*	?	3.9	6.7*
O=C(NC(=S)Nc1ccc(Br)cn1)c1cccnc1	-0.2	.	-10.5	57.9	8.3*	?	9.8*	0.4
O=C1N=C(N2CCCCC2)S/C1=C\c1ccc(Br)cc1	-0.2	31.3	-4.5	.	2.6	-0.4	.	.
O=C(NC1CCCN(Cc2ccc(Cl)cc2)C1)C1CCC1 (stereo not drawn)	-0.1	-8.2	-2.4	.	-1.6	0.1	.	.
CCCC(=O)C1=C(O)C(C(=O)OC)C(C)(C)CC1=Nc1ccc(N)cc1 (stereo not drawn)	.	0.3	.	4.1	1.7	-4.7	.	.
CO[C@H]1CN(C)C(=O)c2cc(NC(=O)C3CCOCC3)ccc2OC[C@H](C)N(Cc2nccs2)C[C@@H]1C	-0.1	1.7	-1.9	.	.	.	.	.
OCc1cn(-c2ccccc2)nc1-c1cc2ccccc2o1	0.2	?	-3.4	72.6	11.5*	56.8*	4.2	8.6*
COc1ccc(C2=Nn3c(nnc3-c3ccncc3)SC2)cc1OC	.	-12.8	.	65.7	8.6*	.	2.8	4.4
CC(=Nc1ccccc1)C1=C(O)CSC1=O	.	46.0*	.	1.0	8.6*	-1.1	2.5	3.7
COc1cccc2nc3c(C(=O)NCCN(C)C)cccc3cc12	-0.3	.	5.0	.	10.0*	2.1	41.5*	2.2
O=C(N/N=C/C(Br)=C\c1ccccc1)c1ccco1	-0.1	.	6.1	.	9.4*	1.2	7.2	17.3*
CCc1nc2ccc(C(=O)N(C)Cc3ccccc3)cn2c1N(C)Cc1ccc(OC)cc1	-0.3	2.6	-3.1	.	9.9*	-1.6	3.8	1.3
SMILES	FGF22 binding	esBAF inh	MLL AF4-AF9 inh	MITF TRPM1 HTS	SMARCA2 act	Wnt act	SMARCA2 act conf	GAL4-VP16 Luc
O=C(C1CCCC1)N1C[C@H]2[C@@H](c3ccccc31)[C@@H](CO)N2C(=O)c1cccnc1	-0.8	-0.8	-0.9	.	.	.	.	.
CN1C/C(=C/c2ccccc2[N+](=O)[O-])C(=O)/C(=C\c2ccccc2[N+](=O)[O-])C1	-0.3	.	0.5	.	26.2*	-25.0	-15.5	5.1*
O=C(NCc1ccc2c(c1)OCO2)c1ccc(S(=O)(=O)C(F)F)cc1	0.1	-4.2	-0.4	15.0	-1.9	-1.9	.	.
CO[C@@H]1CN(C)C(=O)c2cc(NC(=O)Cc3ccccc3)ccc2OC[C@@H](C)N(C(C)=O)C[C@@H]1C	-0.3	1.5	0.1	.	.	.	.	.
COc1ccc(C(=O)N/N=C/c2ccc(OC)c(COc3ccccc3)c2)cc1	0.9	1.7	-1.3	13.0	5.6	0.4	.	.
O=C1/C(=C/c2cccs2)Cc2ccccc21	.	17.2	.	17.5	9.6*	?	8.3*	2.7
CN1CCN(S(=O)(=O)c2cccc(C(=O)Nc3sc4c(c3-c3nc5ccccc5[nH]3)CCCC4)c2)CC1	0.1	.	5.5	9.4	21.0*	-5.2	4.4	3.8
C[C@H](CO)N1C[C@H](C)[C@@H](CN(C)C(=O)C2CCCCC2)Oc2ncc(-c3cccc(F)c3)cc2C1=O	0.0	0.4	-0.8	.	.	.	.	.
COc1cccc(-c2cnc3c(c2)C(=O)N([C@@H](C)CO)C[C@H](C)[C@@H](CN(C)Cc2ccc(F)cc2)O3)c1	0.1	0.3	6.2	.	.	.	.	.
Cc1ccccc1-c1cc2nc(NCc3ccncc3)n(C)c(=O)c2s1	-0.3	23.2	1.1	.	11.3*	1.1	3.3	2.8
O=C(Cc1ccncc1)NCC[C@@H]1CC[C@H](NC(=O)C2CC2)[C@@H](CO)O1	0.1	-4.5	-0.9	.	.	.	.	.
CCOC(=O)C1(Cc2cccc(OC)c2)CCCN(C(=O)c2cc(C)[nH]n2)C1 (stereo not drawn)	0.5	.	1.3	52.1	0.8	11.3	.	.
C[C@H]1CN([C@@H](C)CO)C(=O)Cc2cc(NS(=O)(=O)c3cccs3)ccc2O[C@@H]1CN(C)Cc1ccc(C(=O)O)cc1	0.1	-3.0	-1.8	.	.	.	.	.
c1ccc2[nH]c(-c3ccnc4ccccc34)nc2c1	.	27.0	.	17.8	10.7*!	38.0*	5.5	2.7
C=CCc1ccc(OCCCCN2CCC(C)CC2)c(OC)c1	.	.	.	11.0	12.1*	-8.6	-5.6	3.0
COc1ccc2cc3cc(C(=O)N4CCCC(C)C4)oc3nc2c1 (stereo not drawn)	0.0	15.9	-2.7	48.1	8.8*	32.3*	3.3	9.2*
COc1nc(C)nc2c1sc1nc3c(cc12)COC(C)(C)C3	.	26.3	.	?	10.1*	.	4.3	13.3*
Cc1cc(NC(=O)COC(=O)COc2ccc(C(=O)c3ccccc3)cc2)no1	.	-6.7	.	.	-0.5	5.6	.	.
CCc1ccccc1OCC(=O)OCC(=O)Nc1cc(C)on1	-0.3	-3.2	0.4	-5.2	8.3*	-3.0	-2.1	0.4
S=C(Nc1ccccc1)c1ccccn1	.	79.5*	.	15.2	8.2*	.	29.9*	9.4*
O=C(C[C@H]1CC[C@H]2[C@@H](COC[C@H](O)CN2Cc2cccc(F)c2)O1)NCCc1ccncc1	-0.1	1.0	-0.4	.	.	.	.	.
O=C(/C=C/c1ccc(Br)cc1)c1ccc(NC(=O)c2ccco2)cc1	.	39.7	.	8.5	-0.1	.	.	.
